# Assay results published in PubChem BioAssay AID589 (National Center for Advancing Translational Sciences (NCATS), 2007).
# The campaign covered roughly 59,000 compounds. About 6,200 (11%) were called active. Roughly 9% stayed inconclusive and do not appear here. Rule as the data show it: active = max dye-equivalent concentration above about 10 nM; inconclusive = mostly about 1.1 nM to 9.6 nM; inactive = weaker than that. Shown is part of a subset that was picked to be rich in actives.
# Test: qHTS Assay for Spectroscopic Profiling in 4-MU Spectral Region
# Conditions: compound autofluorescence, 340/450 nm, 4-MU equivalents; active compounds read high
# Procedure, shortened: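 Compounds in 100 mM Tris, pH 8.0, incubated 15 min at room temperature, then fluorescence read at 340 nm excitation/450 nm emission. Signal converted to 4-MU dye-equivalent concentration using an on-plate six-point 4-MU standard curve.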
row,SMILES,max dye-equivalent concentration
1,CCOC(=O)N1CCN(CC(=O)c2c(C)[nH]c3ccccc23)CC1,inactive
2,CC(Sc1nncn1C)C(=O)Nc1ccccc1-c1ccccc1 (stereo not given),inactive
3,O=C(c1cccnc1NCc1ccccc1)N1CCOCC1,inactive
4,CSc1ccc(-c2c(C#N)c(N)nc3c2c(C)nn3-c2ccccc2)cc1,360 nM (active)
5,CCOC(=O)c1cc2n(c1C)-c1ccccc1C2=O,inactive
6,Cc1nn(-c2ccccc2)c2[nH]c(C(F)(F)F)cc(=O)c12,inactive
7,Cc1cc(C(=O)CC#N)c(C)n1CC(F)(F)F,inactive
8,O=C(c1csnn1)N1CCC[C@@]2(CCN(c3cccc(-c4ccccc4)c3)C2)C1,inactive
9,CC1(C)Cc2ccccc2-c2nc(CN3CCOCC3)[nH]c(=O)c21,inactive
10,CC1CN(C(=O)CN2C(=O)NC(C)(c3ccccc3)C2=O)CC(C)O1 (stereo not given),inactive
11,Cc1ccc(C(=O)Nc2nnc(-c3cccs3)s2)cc1C,73 nM (active)
12,Cc1csc(NC(=O)CN2CCCCCC2)n1,inactive
13,COc1ccc(CCn2c(=N)c(C(=O)NCc3ccco3)cc3c(=O)n4cccc(C)c4nc32)cc1,11 nM (active)
14,COc1ccccc1CNC(=O)C1CCN(c2nc3ccccc3o2)CC1,inactive
15,CN(c1nc2ccccc2n2c(-c3ccco3)nnc12)S(=O)(=O)c1ccccc1,39 nM (active)
16,COc1ccc(-n2ncc3c(N4CCCc5ccccc54)ncnc32)cc1,39 nM (active)
17,Cc1cc(C)n(C(=O)c2ccc(S(=O)(=O)N3CCCC3)cc2)n1,inactive
18,CCOCCCNS(=O)(=O)Cc1ccccc1,inactive
19,CC1CCCC(NC(=O)CSc2nccn2C)C1C (stereo not given),inactive
20,CCOc1cccc(NC(=O)C2CCCN(S(=O)(=O)c3ccc(OC)cc3)C2)c1 (stereo not given),inactive
21,CC(C)NC(=O)N1CC[C@@]2(CCCN(C(=O)c3cccc(F)c3)C2)C1,inactive
22,C[C@H]1O[C@@H](CC(=O)O)Cc2c1c(O)c1c(O)cc(-c3cc(=O)c4c(=O)c5c(c(=O)c=4c3=O)C[C@H](CC(=O)O)O[C@@H]5C)c(O)c1c2O,inactive
23,O=C(Nc1cc(N2CCOCC2)ncn1)NC1(C(F)(F)F)Oc2ccc(Cl)cc2O1 (stereo not given),inactive
24,N#C/C(=C1\CCCN1)c1nc(-c2ccccc2)cs1,inactive
25,CCc1nnc(NC(=O)C2CCCN2S(=O)(=O)c2ccccc2)s1 (stereo not given),18 nM (active)
26,CN1CCC2(CC1)CCN(S(=O)(=O)c1ccccc1)CC2,inactive
27,Cc1csc(NC(=O)NC2(C(F)(F)F)Oc3ccccc3O2)n1,110 nM (active)
28,COc1ccccc1CNc1cc(-c2ccccc2CN(C)C)ncn1,inactive
29,O=C(CS(=O)(=O)Cc1ccccc1)NCC1CCCO1 (stereo not given),inactive
30,Cn1c2c(c(=O)n(C)c1=O)C(c1ccc(O)cc1)Nc1ccccc1O2 (stereo not given),inactive
